Experimental data published in PubChem BioAssay AID1159580 (chemical genetic matrix, 2015).
Several values for one entry are separate records, joined by “and”; a condition that tells them apart may be missing. Equal values may be shown once. Hit rate of the full screen: of about 5,500 compounds, about 2,000 (36%) were called active. Another 18% or so got no clear call; they are omitted. No stated cut-off is given here; in the data, active means normalized growth mostly below about 0.91 (no sharp cut-off); inconclusive means no clear call, values can overlap the other calls; inactive means mostly above about 0.92. The list shows a part of the results.

Test: chemical genetic growth profiling, strain panel (AID 1159580);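 further: tested at 20 µM; growth read once vehicle control cultures reached saturation at 30 °C; 1 = growth at the plate median or of vehicle wells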
Conditions: growth OD
[1] = S. cerevisiae deletion strains, locus YBR021W, strain FUR4, stronger effect = lower value
[2] = S. cerevisiae deletion strains, locus YBR229C, strain ROT2, stronger effect = lower value
[3] = S. cerevisiae deletion strains, locus YCL029C, strain bik1, stronger effect = lower value
[4] = S. cerevisiae deletion strains, locus YDL035C, strain GPR1, stronger effect = lower value
[5] = S. cerevisiae deletion strains, locus YDL074C, strain BRE1, stronger effect = lower value
[6] = S. cerevisiae deletion strains, locus YDL101C, strain DUN1, stronger effect = lower value
[7] = S. cerevisiae deletion strains, locus YDL185W, strain tfp1, stronger effect = lower value
[8] = S. cerevisiae deletion strains, locus YDL192W, strain arf1, stronger effect = lower value
[9] = S. cerevisiae deletion strains, locus YDR101C, strain arx1, stronger effect = lower value
[10] = S. cerevisiae deletion strains, locus YDR150W, strain NUM1, stronger effect = lower value
[11] = S. cerevisiae deletion strains, locus YDR162C, strain NBP2, stronger effect = lower value
[12] = S. cerevisiae deletion strains, locus YDR318W, strain mcm21, stronger effect = lower value
[13] = S. cerevisiae deletion strains, locus YDR388W, stronger effect = lower value
[14] = S. cerevisiae deletion strains, locus YDR502C, strain sam2, stronger effect = lower value
[15] = S. cerevisiae deletion strains, locus YEL061C, strain CIN8, stronger effect = lower value
[16] = S. cerevisiae deletion strains, locus YER110C, stronger effect = lower value
[17] = S. cerevisiae deletion strains, locus YER155C, strain BEM2, stronger effect = lower value
[18] = S. cerevisiae deletion strains, locus YER167W, strain BCK2, stronger effect = lower value
[19] = S. cerevisiae deletion strains, locus YGL078C, strain dbp3, stronger effect = lower value
[20] = S. cerevisiae deletion strains, locus YGL086W, strain mad1, stronger effect = lower value
[21] = S. cerevisiae deletion strains, locus YGL248W, strain PDE1, stronger effect = lower value
[22] = S. cerevisiae deletion strains, locus YGR135W, strain pre9, stronger effect = lower value
[23] = S. cerevisiae deletion strains, locus YGR229C, strain SMI1, stronger effect = lower value
[24] = S. cerevisiae deletion strains, locus YGR252W, strain gcn5, stronger effect = lower value
[25] = S. cerevisiae deletion strains, locus YHR030C, strain SLT2, stronger effect = lower value
[26] = S. cerevisiae deletion strains, locus YHR079C, strain IRE1 (second series), stronger effect = lower value
[27] = S. cerevisiae deletion strains, locus YHR094C, strain hxt1, stronger effect = lower value
[28] = S. cerevisiae deletion strains, locus YHR129C, strain ARP1, stronger effect = lower value
[29] = S. cerevisiae deletion strains, locus YHR200W, strain rpn10, stronger effect = lower value
[30] = S. cerevisiae deletion strains, locus YIL066C, strain RNR3, stronger effect = lower value
[31] = S. cerevisiae deletion strains, locus YIL073C, strain SPO22, stronger effect = lower value
[32] = S. cerevisiae deletion strains, locus YIL125W, strain kgd1, stronger effect = lower value
[33] = S. cerevisiae deletion strains, locus YIR030C, strain dcg1, stronger effect = lower value
[34] = S. cerevisiae deletion strains, locus YJL095W, strain BCK1, stronger effect = lower value
[35] = S. cerevisiae deletion strains, locus YJL134W, strain LCB3, stronger effect = lower value
[36] = S. cerevisiae deletion strains, locus YJL168C, strain set2, stronger effect = lower value
[37] = S. cerevisiae deletion strains, locus YJL187C, strain SWE1 (second series), stronger effect = lower value
[38] = S. cerevisiae deletion strains, locus YJR043C, strain POL32, stronger effect = lower value
[39] = S. cerevisiae deletion strains, locus YKL009W, strain mrt4, stronger effect = lower value
[40] = S. cerevisiae deletion strains, locus YKL068W, stronger effect = lower value
[41] = S. cerevisiae deletion strains, locus YKL085W, strain MDH1 (second series), stronger effect = lower value
[42] = S. cerevisiae deletion strains, locus YKL085W, strain MDH1, stronger effect = lower value
[43] = S. cerevisiae deletion strains, locus YKR001C, strain vps1, stronger effect = lower value
[44] = S. cerevisiae deletion strains, locus YLR039C, strain RIC1, stronger effect = lower value
[45] = S. cerevisiae deletion strains, locus YLR058C, strain SHM2, stronger effect = lower value
[46] = S. cerevisiae deletion strains, locus YLR102C, strain apc9, stronger effect = lower value
[47] = S. cerevisiae deletion strains, locus YLR262C, strain YPT6, stronger effect = lower value
[48] = S. cerevisiae deletion strains, locus YLR268W, strain sec22, stronger effect = lower value
[49] = S. cerevisiae deletion strains, locus YLR330W, strain CHS5, stronger effect = lower value
[50] = S. cerevisiae deletion strains, locus YLR342W, strain FKS1 (second series), stronger effect = lower value
[51] = S. cerevisiae deletion strains, locus YLR371W, strain rom2, stronger effect = lower value
[52] = S. cerevisiae deletion strains, locus YLR418C, strain cdc73, stronger effect = lower value
[53] = S. cerevisiae deletion strains, locus YML016C, strain PPZ1, stronger effect = lower value
[54] = S. cerevisiae deletion strains, locus YML032C, strain rad52, stronger effect = lower value
[55] = S. cerevisiae deletion strains, locus YML124C, strain tub3, stronger effect = lower value
[56] = S. cerevisiae deletion strains, locus YMR078C, strain ctf18, stronger effect = lower value
[57] = S. cerevisiae deletion strains, locus YMR223W, strain ubp8, stronger effect = lower value
[58] = S. cerevisiae deletion strains, locus YMR263W, strain SAP30, stronger effect = lower value
[59] = S. cerevisiae deletion strains, locus YMR307W, strain GAS1, stronger effect = lower value
[60] = S. cerevisiae deletion strains, locus YNL067W, strain RPL9B, stronger effect = lower value
[61] = S. cerevisiae deletion strains, locus YNL233W, strain BNI4, stronger effect = lower value
[62] = S. cerevisiae deletion strains, locus YNL250W, strain rad50, stronger effect = lower value
[63] = S. cerevisiae deletion strains, locus YNL271C, strain bni1, stronger effect = lower value
[64] = S. cerevisiae deletion strains, locus YNL298W, strain CLA4, stronger effect = lower value
[65] = S. cerevisiae deletion strains, locus YNL307C, strain MCK1, stronger effect = lower value
[66] = S. cerevisiae deletion strains, locus YNR052C, strain pop2, stronger effect = lower value
[67] = S. cerevisiae deletion strains, locus YOL012C, strain htz1
[68] = S. cerevisiae deletion strains, locus YOL147C, strain pex11, stronger effect = lower value
[69] = S. cerevisiae deletion strains, locus YOR061W, strain CKA2, stronger effect = lower value
[70] = S. cerevisiae deletion strains, locus YOR069W, strain VPS5, stronger effect = lower value
[71] = S. cerevisiae deletion strains, locus YOR136W, strain idh2, stronger effect = lower value
[72] = S. cerevisiae deletion strains, locus YOR144C, strain elg1, stronger effect = lower value
[73] = S. cerevisiae deletion strains, locus YOR184W, strain ser1, stronger effect = lower value
[74] = S. cerevisiae deletion strains, locus YOR316C, strain cot1, stronger effect = lower value
[75] = S. cerevisiae deletion strains, locus YPL055C, strain LGE1, stronger effect = lower value
[76] = S. cerevisiae deletion strains, locus YPR119W, strain clb2, stronger effect = lower value
[77] = S. cerevisiae deletion strains, locus YPR141C, strain kar3, stronger effect = lower value
[78] = S. cerevisiae deletion strains, locus YPR163C, strain tif3, stronger effect = lower value
[79] = S. cerevisiae deletion strains, locus YPR167C, strain met16, stronger effect = lower value
[80] = S. cerevisiae deletion strains, strain wtn01, stronger effect = lower value
[81] = S. cerevisiae strains, strain wild type, stronger effect = lower value

Measured: normalized growth

O=C(O)c1cccnc1Nc1cccc(C(F)(F)F)c1
active: [7] 0.896 | [32] 0.919 | [40] 0.912 | [41] 0.916 | [42] 0.916 | [55] 0.933 | [63] 0.916 | [77] 0.895
inactive: S. cerevisiae deletion strains, locus YAL013W, strain DEP1, stronger effect = lower value 0.97 | S. cerevisiae deletion strains, locus YAL040C, strain CLN3, stronger effect = lower value 1.02 | [1] 0.922 | [2] 0.964 | [3] 0.944 | S. cerevisiae deletion strains, locus YCL061C, strain MRC1 (second series), stronger effect = lower value 1 | [4] 0.984 | [5] 0.999 | [6] 0.981 | S. cerevisiae deletion strains, locus YDL134C, strain PPH21, stronger effect = lower value 0.946 | [8] 0.942 | [9] 0.967 | [10] 0.975 | [11] 0.968 | [12] 0.953 | S. cerevisiae deletion strains, locus YDR363W, strain ESC2, stronger effect = lower value 1 | [13] 0.941 | [14] 0.963 | [15] 0.972 | S. cerevisiae deletion strains, locus YER002W, strain NOP16, stronger effect = lower value 0.973 | [16] 0.954 | [17] 0.931 | [18] 0.957 | [19] 0.943 | [20] 0.963 | [21] 0.989 | [22] 0.95 | [23] 0.978 | [24] 0.911 | [25] 0.949 | [26] 0.942 | [27] 0.941 | [28] 0.953 | [29] 0.945 | [30] 0.973 | [31] 0.954 | [33] 0.939 | [34] 0.996 | [35] 0.953 | [36] 0.941 | [37] 1 | [38] 0.991 | S. cerevisiae deletion strains, locus YJR075W, strain HOC1, stronger effect = lower value 0.981 and 1.02 | [39] 0.944 | S. cerevisiae deletion strains, locus YKL190W, strain CNB1, stronger effect = lower value 0.979 | [43] 0.949 | [44] 0.966 | [45] 0.969 | [46] 0.938 | [47] 0.975 | [48] 0.978 | [49] 0.943 | [50] 0.936 | [51] 0.951 | [52] 0.909 | [53] 0.967 | [54] 0.966 | [56] 0.945 | [57] 0.958 | [58] 0.973 | [59] 0.881 | [60] 1.02 | S. cerevisiae deletion strains, locus YNL153C, strain GIM3, stronger effect = lower value 0.991 | S. cerevisiae deletion strains, locus YNL175C, strain NOP13, stronger effect = lower value 0.981 | S. cerevisiae deletion strains, locus YNL197C, strain WHI3, stronger effect = lower value 1 | S. cerevisiae deletion strains, locus YNL224C, strain SQS1, stronger effect = lower value 0.969 | [61] 0.988 | [62] 0.9 | [64] 0.942 | [65] 0.937 | S. cerevisiae deletion strains, locus YNL322C, strain KRE1, stronger effect = lower value 0.969 and 1.02 | [66] 0.949 | S. cerevisiae deletion strains, locus YOL006C, strain TOP1, stronger effect = lower value 0.99 | [67] 1.13 | [68] 0.935 | [69] 0.974 | [70] 0.956 | S. cerevisiae deletion strains, locus YOR083W, strain WHI5 (second series), stronger effect = lower value 0.992 | [71] 0.98 | [72] 0.944 | [73] 0.968 | [74] 0.931 | [75] 1.04 and 1.01 | [76] 0.934 | [78] 0.95 | [79] 0.938 | [80] 0.957 | [81] 0.981

CNc1ccccc1C(=O)O
inactive: [1] 0.955 | [2] 1 | [3] 1.01 | [4] 1.02 | [5] 1.03 | [6] 1.02 | [7] 1 | [8] 0.996 | [9] 1 | [10] 0.997 | [11] 1.05 | [12] 0.998 | [13] 1 | [14] 1.02 | [15] 1 | [16] 1.02 | [17] 0.973 | [18] 1 | [19] 0.981 | [20] 0.989 | [21] 1.03 | [22] 1 | [23] 1 | [24] 1.02 | [25] 1.01 and 0.862 | [26] 0.986 | S. cerevisiae deletion strains, locus YHR079C, strain IRE1, stronger effect = lower value 0.873 | [27] 1 | [28] 1.01 | [29] 1.01 | [30] 1.04 | [31] 1.09 | [32] 0.969 | [33] 1.01 | [35] 1 | [36] 0.996 | [37] 1.02 | [38] 1.01 | S. cerevisiae deletion strains, locus YJR066W, strain TOR1, stronger effect = lower value 0.842 | [39] 0.972 | [40] 0.967 | [41] 0.985 | [42] 0.985 | [43] 1 | [44] 1.03 | [45] 1.02 | [46] 1 | [47] 1.06 | [48] 0.993 | [49] 1.02 | [50] 1.02 | [51] 0.995 | [52] 1.08 | [53] 1.01 | [54] 1.02 | [55] 1.01 | [56] 1 | [57] 1.01 | [58] 1.02 | [59] 1.08 | [60] 1.01 | [61] 1.02 | [62] 0.994 | [63] 0.989 | [64] 1.01 | [65] 0.993 | [66] 1 | [67] 1.68 | [68] 0.999 | [69] 1.01 | [70] 1.01 | [71] 1.01 | [72] 0.994 | [73] 1.01 | S. cerevisiae deletion strains, locus YOR231W, strain MKK1, stronger effect = lower value 0.884 | [74] 1.01 | [75] 1.04 | S. cerevisiae deletion strains, locus YPL241C, strain CIN2, stronger effect = lower value 0.999 | S. cerevisiae deletion strains, locus YPL256C, strain CLN2, stronger effect = lower value 0.838 | [76] 0.995 | [77] 0.968 | [78] 0.998 | [79] 1.02 | [80] 1.01 | [81] 1.01
1.05 (inactive) and 0.875 (active): [34]
active: S. cerevisiae deletion strains, locus YLR113W, strain HOG1, stronger effect = lower value 0.78 | S. cerevisiae deletion strains, locus YNL183C, strain NPR1, stronger effect = lower value 0.822
